From the supplement of paper PMC10849652
Targets with a hit are over-represented here; the source holds about 8,800 in all. About 0.5% of all pairs of compound and target were hits.

Experiments:
Assay in all cases: log2 fold change, soluble protein after heating vs DMSO (PISA); higher = thermal stabilisation; K562 lysate, 10 uM; active = over 0.2 and 3.5 SD of the protein, either way, in both replicates (recomputed)
[1] = compound: C1=CC=C(C=C1)[C@H](COC2=CC3=C(C=C2)NC(=O)N3)NC(=O)C4=CC=CN(C4=O)CC5=CC(=C(C=C5)F)F
How it was run: (§1)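 To prepare the extract, K562 pellets were dounce-homogenised in PBS pH 7.4 with 1 mM MgCl2, giving crude material at 1 mg/mL protein. This was treated with 10 μM compound for 30 min, then heated in aliquots for 3 min over 48°C-58°C before pooling and addition of NP-40 to 0.5% at 4°C. Centrifugation at 21,000xg for 90 min left soluble protein in the supernatant, which TMTpro 16plex LC-MS/MS quantified with equalised channel sums. Results are log-two fold changes in thermal stability compared with solvent controls, from duplicates.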

[2] = compound: CC1=C(SC2=C1C(=N[C@H](C3=NN=C(N32)C)CC(=O)N)C4=CC=C(C=C4)Cl)C
How it was run: as §1

[3] = compound: CC1=C2C(=CC=C1)N=C(N(C2=O)C3=CC=CC=C3C)CN4C=NC5=C(N=CN=C54)N
How it was run: as §1

[4] = compound: Cc1sc2c(c1C)C(c1ccc(Cl)cc1)=N[C@@H](CC(=O)OC(C)(C)C)c1nnc(C)n1-2
How it was run: as §1

[5] = compound: c1ccc([C@@H]2C[C@H]2NC2CCNCC2)cc1
How it was run: as §1

Measured: log2 fold change

FAM83D (UniProt Q9H4H8)
Sequence of UniProt Q9H4H8 (Q9H4H8 whole entry, looked up): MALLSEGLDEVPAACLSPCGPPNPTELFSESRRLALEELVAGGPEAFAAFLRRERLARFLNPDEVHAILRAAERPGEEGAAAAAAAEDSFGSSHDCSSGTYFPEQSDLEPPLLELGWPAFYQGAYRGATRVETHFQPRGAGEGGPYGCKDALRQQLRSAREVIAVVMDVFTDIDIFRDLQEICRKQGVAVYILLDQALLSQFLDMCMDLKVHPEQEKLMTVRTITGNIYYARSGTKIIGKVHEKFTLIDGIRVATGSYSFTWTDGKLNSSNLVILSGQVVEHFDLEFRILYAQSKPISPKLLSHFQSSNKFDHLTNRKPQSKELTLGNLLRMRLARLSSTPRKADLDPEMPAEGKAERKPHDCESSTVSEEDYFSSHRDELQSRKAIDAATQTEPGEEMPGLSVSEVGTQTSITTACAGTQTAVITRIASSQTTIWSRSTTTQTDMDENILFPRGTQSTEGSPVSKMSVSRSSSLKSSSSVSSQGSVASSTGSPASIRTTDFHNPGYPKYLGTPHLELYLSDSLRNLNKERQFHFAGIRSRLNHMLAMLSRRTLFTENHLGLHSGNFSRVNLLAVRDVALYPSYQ
inactive: [1] -0.021 | [2] 0.023 | [3] 0.035 | [4] -0.02 | [5] -0.006

EXOC5 (UniProt O00471)
Sequence of UniProt O00471 (O00471 whole entry, looked up): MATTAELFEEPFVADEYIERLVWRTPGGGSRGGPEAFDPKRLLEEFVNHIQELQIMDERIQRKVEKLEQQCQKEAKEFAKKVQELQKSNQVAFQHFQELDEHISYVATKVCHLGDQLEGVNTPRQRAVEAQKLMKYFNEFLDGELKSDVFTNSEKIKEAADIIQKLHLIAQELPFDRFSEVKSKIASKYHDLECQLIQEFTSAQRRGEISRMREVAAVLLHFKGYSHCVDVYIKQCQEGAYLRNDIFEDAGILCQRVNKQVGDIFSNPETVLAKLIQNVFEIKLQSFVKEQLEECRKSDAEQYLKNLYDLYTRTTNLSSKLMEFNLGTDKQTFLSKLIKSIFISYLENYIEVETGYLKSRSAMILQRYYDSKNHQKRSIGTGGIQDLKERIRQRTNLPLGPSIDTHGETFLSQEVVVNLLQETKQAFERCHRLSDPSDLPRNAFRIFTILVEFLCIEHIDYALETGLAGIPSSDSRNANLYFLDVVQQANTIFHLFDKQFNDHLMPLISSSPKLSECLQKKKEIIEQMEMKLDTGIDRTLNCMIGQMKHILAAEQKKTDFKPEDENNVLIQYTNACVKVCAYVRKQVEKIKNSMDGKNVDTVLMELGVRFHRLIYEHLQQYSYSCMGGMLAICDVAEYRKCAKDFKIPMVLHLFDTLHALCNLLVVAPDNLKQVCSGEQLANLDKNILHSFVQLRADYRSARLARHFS
inactive: [1] -0.065 | [2] -0.002 | [3] 0.068 | [4] -0.023 | [5] 0.035

EXTL2 (UniProt Q9UBQ6)
Sequence of UniProt Q9UBQ6 (Q9UBQ6 whole entry, looked up): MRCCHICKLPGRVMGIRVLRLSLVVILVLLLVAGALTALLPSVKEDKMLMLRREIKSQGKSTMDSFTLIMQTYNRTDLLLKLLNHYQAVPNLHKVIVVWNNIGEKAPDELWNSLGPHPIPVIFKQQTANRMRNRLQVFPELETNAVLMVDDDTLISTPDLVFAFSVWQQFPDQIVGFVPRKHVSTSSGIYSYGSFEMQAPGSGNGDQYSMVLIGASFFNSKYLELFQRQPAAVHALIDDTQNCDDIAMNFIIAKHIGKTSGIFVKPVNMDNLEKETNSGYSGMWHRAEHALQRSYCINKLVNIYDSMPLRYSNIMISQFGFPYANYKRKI
inactive: [1] 0.208 | [2] 0.235 | [3] -0.059 | [4] -0.185 | [5] 0.028

GGA2 (UniProt Q9UJY4)
Sequence of UniProt Q9UJY4 (Q9UJY4 whole entry, looked up): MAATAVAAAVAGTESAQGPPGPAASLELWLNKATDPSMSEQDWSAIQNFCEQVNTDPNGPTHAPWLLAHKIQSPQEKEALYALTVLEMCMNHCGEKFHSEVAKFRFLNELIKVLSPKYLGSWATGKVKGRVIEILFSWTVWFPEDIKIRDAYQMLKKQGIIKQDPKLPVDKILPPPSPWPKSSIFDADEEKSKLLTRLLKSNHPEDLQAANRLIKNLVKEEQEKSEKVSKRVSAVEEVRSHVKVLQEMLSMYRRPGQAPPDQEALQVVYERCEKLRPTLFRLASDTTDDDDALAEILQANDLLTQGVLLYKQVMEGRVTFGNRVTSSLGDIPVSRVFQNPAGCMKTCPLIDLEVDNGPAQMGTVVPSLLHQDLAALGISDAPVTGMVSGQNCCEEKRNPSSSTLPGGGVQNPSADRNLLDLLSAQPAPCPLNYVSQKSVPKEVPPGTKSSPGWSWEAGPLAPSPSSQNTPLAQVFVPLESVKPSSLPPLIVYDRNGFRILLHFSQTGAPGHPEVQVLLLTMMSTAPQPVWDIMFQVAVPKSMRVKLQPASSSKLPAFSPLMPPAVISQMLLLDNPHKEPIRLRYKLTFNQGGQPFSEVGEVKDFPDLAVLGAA
inactive: [1] -0.055 | [2] 0.011 | [3] -0.085 | [4] 0.062 | [5] 0.032

FBXO22 (UniProt Q8NEZ5)
Sequence of UniProt Q8NEZ5 (Q8NEZ5 whole entry, looked up): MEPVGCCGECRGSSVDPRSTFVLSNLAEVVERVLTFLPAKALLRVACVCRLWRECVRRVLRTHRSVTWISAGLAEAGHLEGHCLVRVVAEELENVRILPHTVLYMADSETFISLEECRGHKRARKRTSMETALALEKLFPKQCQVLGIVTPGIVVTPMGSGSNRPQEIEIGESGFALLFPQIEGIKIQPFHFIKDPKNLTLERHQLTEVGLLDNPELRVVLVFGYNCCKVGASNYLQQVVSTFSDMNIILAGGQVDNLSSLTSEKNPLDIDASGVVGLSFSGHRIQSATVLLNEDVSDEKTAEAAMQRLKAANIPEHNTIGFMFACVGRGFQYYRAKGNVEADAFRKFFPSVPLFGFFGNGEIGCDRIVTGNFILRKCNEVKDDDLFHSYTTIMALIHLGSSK
inactive: [1] -0.007 | [2] -0.004 | [3] 0.03 | [4] 0.02 | [5] 0.083

EPHX2 (UniProt P34913)
inactive: [1] 0.021 | [2] 0.006 | [3] 0 | [4] 0.119 | [5] -0.012

EIF2B5 (UniProt Q13144)
Sequence of UniProt Q13144 (Q13144 whole entry, looked up): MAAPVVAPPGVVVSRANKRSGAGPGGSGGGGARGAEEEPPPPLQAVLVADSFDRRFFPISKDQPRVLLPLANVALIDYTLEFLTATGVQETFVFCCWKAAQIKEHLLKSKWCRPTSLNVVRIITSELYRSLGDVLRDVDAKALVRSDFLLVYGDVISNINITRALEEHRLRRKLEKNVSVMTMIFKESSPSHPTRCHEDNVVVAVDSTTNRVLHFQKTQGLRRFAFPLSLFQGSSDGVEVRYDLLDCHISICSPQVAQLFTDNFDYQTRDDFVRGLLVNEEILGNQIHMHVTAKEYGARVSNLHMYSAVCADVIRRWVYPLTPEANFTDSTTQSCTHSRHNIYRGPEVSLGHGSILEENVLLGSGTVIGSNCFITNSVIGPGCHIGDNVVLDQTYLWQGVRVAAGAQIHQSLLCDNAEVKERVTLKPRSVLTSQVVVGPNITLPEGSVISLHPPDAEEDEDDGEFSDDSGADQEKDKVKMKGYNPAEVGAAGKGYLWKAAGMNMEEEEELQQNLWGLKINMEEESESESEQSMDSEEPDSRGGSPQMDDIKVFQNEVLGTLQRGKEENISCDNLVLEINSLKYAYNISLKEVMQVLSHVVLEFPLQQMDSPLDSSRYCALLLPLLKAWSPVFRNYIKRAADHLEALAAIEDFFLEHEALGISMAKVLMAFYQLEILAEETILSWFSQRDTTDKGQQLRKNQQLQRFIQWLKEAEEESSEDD
inactive: [1] -0.03 | [2] 0.007 | [3] 0.019 | [4] 0.023 | [5] 0.017

EPB41 (UniProt P11171)
Sequence of UniProt P11171 (P11171 whole entry, looked up): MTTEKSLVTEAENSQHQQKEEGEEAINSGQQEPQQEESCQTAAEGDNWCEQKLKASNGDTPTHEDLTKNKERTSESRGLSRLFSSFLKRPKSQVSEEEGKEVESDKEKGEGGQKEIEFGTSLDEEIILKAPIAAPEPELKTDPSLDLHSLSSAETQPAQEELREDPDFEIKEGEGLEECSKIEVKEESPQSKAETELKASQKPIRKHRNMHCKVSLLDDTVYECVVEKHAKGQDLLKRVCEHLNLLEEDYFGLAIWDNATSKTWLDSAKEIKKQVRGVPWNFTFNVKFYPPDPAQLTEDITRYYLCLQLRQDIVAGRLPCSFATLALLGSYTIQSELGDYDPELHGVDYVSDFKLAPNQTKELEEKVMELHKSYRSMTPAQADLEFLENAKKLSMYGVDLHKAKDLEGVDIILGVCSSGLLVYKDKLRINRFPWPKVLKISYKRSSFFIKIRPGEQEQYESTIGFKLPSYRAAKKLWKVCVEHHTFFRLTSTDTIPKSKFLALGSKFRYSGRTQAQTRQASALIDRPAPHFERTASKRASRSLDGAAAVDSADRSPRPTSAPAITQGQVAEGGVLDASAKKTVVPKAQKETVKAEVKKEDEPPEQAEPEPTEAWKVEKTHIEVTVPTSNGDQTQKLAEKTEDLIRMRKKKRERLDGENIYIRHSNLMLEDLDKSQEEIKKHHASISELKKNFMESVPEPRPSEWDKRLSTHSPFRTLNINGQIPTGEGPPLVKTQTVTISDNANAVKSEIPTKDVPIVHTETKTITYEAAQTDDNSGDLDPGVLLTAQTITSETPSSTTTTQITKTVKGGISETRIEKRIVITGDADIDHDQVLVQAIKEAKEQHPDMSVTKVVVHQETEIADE
inactive: [1] -0.004 | [2] -0.021 | [3] -0.023 | [4] 0.027 | [5] 0.032

DYNC1I2 isoform 2 (UniProt Q13409)
Sequence of UniProt Q13409 (Q13409 whole entry, looked up): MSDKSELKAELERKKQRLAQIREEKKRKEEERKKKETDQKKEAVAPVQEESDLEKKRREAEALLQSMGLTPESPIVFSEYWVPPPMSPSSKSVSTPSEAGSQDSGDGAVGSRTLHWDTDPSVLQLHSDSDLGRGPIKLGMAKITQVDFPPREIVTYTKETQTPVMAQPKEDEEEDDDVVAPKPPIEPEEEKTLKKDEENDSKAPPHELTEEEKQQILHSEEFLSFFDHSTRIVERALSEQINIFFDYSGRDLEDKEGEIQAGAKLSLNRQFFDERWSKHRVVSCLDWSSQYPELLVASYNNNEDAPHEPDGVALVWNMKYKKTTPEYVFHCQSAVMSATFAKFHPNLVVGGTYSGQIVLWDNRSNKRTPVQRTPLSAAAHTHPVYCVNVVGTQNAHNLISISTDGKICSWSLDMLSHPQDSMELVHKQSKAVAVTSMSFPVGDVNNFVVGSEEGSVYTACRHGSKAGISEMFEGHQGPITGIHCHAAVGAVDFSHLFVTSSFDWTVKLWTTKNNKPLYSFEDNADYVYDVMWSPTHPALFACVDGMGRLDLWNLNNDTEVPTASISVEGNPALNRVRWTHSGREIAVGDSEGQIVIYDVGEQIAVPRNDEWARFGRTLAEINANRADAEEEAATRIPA
inactive: [1] -0.011 | [2] 0.253 | [3] -0.005 | [4] 0.082 | [5] 0.155
